Dyrk1A ADPGlo = inhibitors of rat Dyrk1A kinase; 0.43% of 310,000 active; ADP-Glo luminescence, NFATc1 peptide; inhibition, % at 12.5 µM; Q63470; in the data active = inhibition above about 50%;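 note: plate controls were vehicle with enzyme for no effect and no enzyme for full effect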
A1 inh = inhibitors of the anti-apoptotic protein A1, read as caspase activation; MEF A1-2A-BIM cells, Caspase-Glo 3/7 luminescence, 3 h; percent of clofoctol response, vehicle zero; caspase activation, % (test concentration not listed); 0.066% of 330,000 active;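 active = over half of replicate activation scores above 10%, or exactly half above 10 with the replicate mean above 10; inconclusive = replicate mean below 10 yet half the replicates above 10; inactive = over half of replicates below 10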
Beta2AR agonist = human beta-2 adrenergic receptor agonism by FAP. Am2.2-beta2AR cells, FAP receptor internalization, flow cytometry. response, % (concentration not given with the values). 0.43% of 340,000 active;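 active = response above a set limit, near 3 SD of response in nonfluorescent compounds, cut at about 42% in these data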
Target sequence (P07550 whole entry, looked up): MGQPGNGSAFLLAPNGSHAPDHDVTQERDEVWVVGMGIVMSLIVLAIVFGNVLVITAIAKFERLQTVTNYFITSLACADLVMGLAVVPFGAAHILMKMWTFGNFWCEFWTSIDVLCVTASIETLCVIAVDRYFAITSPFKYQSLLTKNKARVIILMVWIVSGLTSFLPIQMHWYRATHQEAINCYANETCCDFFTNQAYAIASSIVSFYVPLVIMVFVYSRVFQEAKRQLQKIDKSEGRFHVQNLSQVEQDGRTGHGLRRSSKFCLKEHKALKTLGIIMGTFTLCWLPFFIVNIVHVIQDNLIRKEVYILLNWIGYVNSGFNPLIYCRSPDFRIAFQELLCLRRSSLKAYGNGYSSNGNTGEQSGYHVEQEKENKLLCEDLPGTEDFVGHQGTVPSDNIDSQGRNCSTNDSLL
dFosB act-1 = enhances mouse delta FosB homodimer DNA binding; P13346; purified delta FosB, TAMRA-CDK5 oligo fluorescence polarization; percent of positive-control signal above neutral wells; activation, % at 25 µM; 0.99% of 340,000 active; AID 493131;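 active = mean activation above about 17%, with every replicate also reaching it, limit read from the data, passing the limit was not always enough; inconclusive = only one of the two conditions met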
dFosB act-2 = activators of mouse delta FosB homodimer DNA binding; shares compounds with dFosB act-1; purified delta FosB, TAMRA-CDK5 oligo fluorescence polarization; normalised: neutral wells 0, positive control 100; activation, % at 24.9 µM; 2,400 tested, under 10 active;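 active = highest replicate activation at or above 34% and every replicate reaching that threshold; inconclusive = meets only one of the two criteria; inactive = meets neither criterion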;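 note: higher polarization means more probe DNA bound by delta FosB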
The depositor's hits bear a star; ? = inconclusive; . = not tested or not shown. Shown are actives, neighbours in structure and some others; about 1.6% of the full set was active somewhere.

SMILES	Dyrk1A ADPGlo	A1 inh	Beta2AR agonist	dFosB act-1	dFosB act-2
CSCCC(NC(=O)COc1ccccc1)C(=O)N(C)CC(=O)Nc1c(C)cccc1C (stereo not drawn)	7	0	-5	-12	.
Cn1cc([N+](=O)[O-])c(C(=O)NC2CCCCCC2)n1	5	-1	9	-5	.
COc1ccc(Br)cc1/C=C/C(=O)OCC(=O)NCCc1ccc(S(N)(=O)=O)cc1	1	.	4	22*	4
Cc1cc(Nc2ccccc2)n(-c2ccc(C(=O)O)cc2)n1	-5	1	-4	-3	.
Cn1c(=O)c2c(SCC(=O)Nc3ccccc3F)nc(-c3ccccc3F)nc2n(C)c1=O	-2	1	5	15	.
Cc1ccc(C)c(NC(=O)C(OC(=O)c2cc[n+]([O-])cc2)c2ccccc2)c1 (stereo not drawn)	-6	.	3	-3	.
Cc1csc(=O)n1CC(=O)OCC(=O)NNC(=O)c1ccc(Cl)cc1	-1	0	1	-9	.
O=C1CC(C(=O)Nc2ccc(Cl)cc2)S/C(=N\N=C\c2ccco2)N1 (stereo not drawn)	4	1	6	45*	0
COc1ccc(N(C(=O)c2cnccn2)C(C(=O)NC2CCCCC2)c2cc(OC)c(OC)c(OC)c2)cc1 (stereo not drawn)	-5	0	6	-3	.
Cc1csc(NC(=O)c2cc3c(C)nn(Cc4ccccc4Cl)c3s2)n1	0	1	12	46*	7
COc1ccc(/[N+]([O-])=C/c2ccco2)cc1	7	-5	-6	3	.
CC12CC(=O)C3C(CCC4=CC(=O)CCC43C)C1CC=C2CC(=O)O (stereo not drawn)	5	.	3	-1	.
CCn1c2ccccc2c2cc(NC(=O)C(C)OC(=O)c3ccc(NC(=O)CC#N)cc3)ccc21 (stereo not drawn)	.	0	2	18*	7
Nc1nc(NCC(=O)O)nc(NCc2ccccc2)c1[N+](=O)[O-]	-2	0	-5	3	.
COc1ccccc1C(=O)Nc1ccc(-c2nnn(CC(=O)NCc3ccco3)n2)cc1	-7	-1	-10	42*	7
CNc1nc(Nc2ccc([N+](=O)[O-])cc2)nc(OCC(F)(F)F)n1	-1	1	0	0	.
CCC(CC)C(=O)Nc1cccc(S(=O)(=O)c2cccc(NC(=O)C(CC)CC)c2)c1	-6	1	14	17*	3
CC(=O)NC(=S)Nc1ccc(NC(=S)NC(=O)c2cccs2)cc1	6	0	2	37*	3
Cc1ccc2nc(N(CCCN(C)C)C(=O)CN3C(=O)c4ccccc4C3=O)sc2c1	-4	0	-3	?	.
CC(=O)Nc1ccc(NC(=O)CNC(=O)c2sc3ccccc3c2Cl)cc1	1	1	-10	42*	1
CCOc1nc(NCCO)nc(Nc2ccc([N+](=O)[O-])cc2)n1	-2	0	3	-1	.
CCOc1ccc(NC(=O)c2ccc3[nH]c(=O)c(=O)[nH]c3c2)cc1	8	1	8	-2	.
COc1nc(Nc2cccc([N+](=O)[O-])c2)nc(OC)n1	-4	-1	11	106*	3
Oc1nc(Nc2cccc(Cl)c2)sc1/C=C1\C=Nc2ccccc21	3	-1	12	10	.
O=C(Nc1ccccc1Cc1ccccc1)C1CC(=O)N(c2ccc3c(c2)OCCO3)C1 (stereo not drawn)	-2	0	-11	36*	0
SMILES	Dyrk1A ADPGlo	A1 inh	Beta2AR agonist	dFosB act-1	dFosB act-2
CC(=O)c1c(C)[nH]c(C(=O)OCC(=O)c2ccc3c(c2)NC(=O)CO3)c1C	.	0	3	30*	4
CC(C)CNc1nnnc2c1sc1nc(N3CCOCC3)c3c(c12)CC(C)(C)SC3	-7	-1	0	-14	.
CN(c1ccc(OCC(=O)OCC(=O)c2c(N)n(C)c(=O)n(C)c2=O)cc1)S(=O)(=O)c1ccc2ccccc2c1	-1	1	13	33*	-1
CCOc1ccc(-n2c(SCC(=O)Nc3ccc(Br)cc3)nc3n[nH]c(C)c3c2=N)cc1	4	8.4*	-1	4	.
O=C(Nc1ccc(OC(F)(F)F)cc1)N1CCN(c2ccnc3cc(Cl)ccc23)CC1	.	0	2	39*	-4
O=C(NCCS(=O)(=O)NCC1CCCO1)c1ccccc1 (stereo not drawn)	-2	0	5	-4	.
COc1ccc2sc(-c3ccccc3OC)c(-c3ccc(OCCN(C)C)cc3)c2c1	13	.	24	-1	.
O=C1CC(c2ccc(O)cc2)Oc2cc(O)cc(O)c21 (stereo not drawn)	21	-2	-1	-9	.
Cc1ccc(SC[C@H](Cc2ccccc2)N2CC[C@@H](NC(=O)OCc3ccccc3)CCC2=O)cc1	.	0	.	.	.
Cc1cc(C)c2c(=N)c3ccccc3n(CCCCCCCCn3c4ccccc4c(=N)c4c(C)cc(C)nc43)c2n1	0	.	63*	-231	.
O=C(CCn1c(=S)[nH]c2cc3c(cc2c1=O)OCO3)NCc1ccccc1Cl	-7	0	1	35*	.
Cc1cccc(CNc2ccc(C(CC(N)=O)NC(=O)c3ccccc3)cc2[N+](=O)[O-])c1 (stereo not drawn)	3	0	0	-2	.
COc1ccc(NC(=O)Cn2nnc(C(=O)NCc3ccc(C)cc3)c2N)cc1Cl	6	0	4	7	.
O=C(COc1coc(CN2CCCc3ccccc32)cc1=O)Nc1ccc([N+](=O)[O-])cc1	-2	0	0	28*	7
O=C(Nc1cccc(-c2nc3cccnc3s2)c1)c1ccc(Cl)nc1	5	-1	4	27*	-1
COC(=O)c1ccc2c(c1)C(C)(C)C(/C=C/c1ccc(O)cc1)=[N+]2C	6	10*	49*	119*	2
C#CCn1c(=NC(=O)c2ccc(S(=O)(=O)N3CCCc4ccccc43)cc2)sc2cc(S(N)(=O)=O)ccc21	-1	1	5	59*	2
O=C(N/N=C/c1ccccc1)c1ccco1	-7	-4	0	-5	.
Cc1c(CC(=O)N[C@@H](C)C(=O)O)c(=O)oc2cc3oc4c(c3cc12)CCCC4	3	1	-6	3	.
Cc1ccc(Cn2nnc3c(=O)[nH]c(C4CCN(S(=O)(=O)c5ccccc5F)CC4)nc32)cc1	-3	-1	-2	-16	.
COC(=O)CSc1ncnc2c1sc1nc3c(cc12)COC(C)(C)C3	6	-2	5	-23	.
CCc1ccc([C@H]2C(C(=O)O)=C[C@@H](CC3CCCC3)N2S(=O)(=O)c2ccc(C)cc2)cc1	.	.	6	-3	.
